From PubChem BioAssay (EPA / NIEHS)
Results filed as inconclusive are left out. More than one record can exist for a structure, and the calls need not agree. Calls of active or inactive are those of the source. How the source made its calls: active means hit-call score of the fitted dose curve at least 0.9, where 1 is the maximum; inconclusive means response in the unintended direction; inactive means score below 0.9.

target: Nuclear receptor subfamily 1 group I member 2 (Homo sapiens) (UniProt O75469); assay: NVS_NR_hPXR: NovaScreen (NVS) Nuclear Receptor Binding Assay for human Pregnane X Receptor (PXR) (AID 2283365);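 further: a drop in FRET signal versus DMSO baseline means the compound binds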
Procedure, shortened: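 Binding was measured by time-resolved fluorescence resonance energy transfer after a 2 h exposure of extracted human PXR protein without cells. Compounds were first tested at 25 uM in duplicate, with concentration series for actives; DMSO defined baseline.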

Sequence of Nuclear receptor subfamily 1 group I member 2 (Homo sapiens) (O75469 whole entry, looked up): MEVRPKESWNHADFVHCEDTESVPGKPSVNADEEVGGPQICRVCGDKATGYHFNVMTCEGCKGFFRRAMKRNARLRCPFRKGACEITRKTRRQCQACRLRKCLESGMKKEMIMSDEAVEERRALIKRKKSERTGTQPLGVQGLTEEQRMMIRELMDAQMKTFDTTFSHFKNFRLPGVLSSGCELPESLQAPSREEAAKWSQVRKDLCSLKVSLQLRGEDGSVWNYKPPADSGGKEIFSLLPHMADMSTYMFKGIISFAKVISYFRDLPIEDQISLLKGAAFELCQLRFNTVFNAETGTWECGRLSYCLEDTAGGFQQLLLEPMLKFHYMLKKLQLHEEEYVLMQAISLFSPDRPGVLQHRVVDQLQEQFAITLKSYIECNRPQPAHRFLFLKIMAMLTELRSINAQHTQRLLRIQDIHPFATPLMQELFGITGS

SMILES | outcome | AC50
CCCCC(CC)COC(=O)c1ccc(O)cc1 (configuration not stated) | inactive | –
O=C(O)c1ccc(O)cc1 | inactive | –
OCCc1ccccc1 | inactive | –
CC(C)c1ccccc1O | inactive | –
CCOC(=O)C1OC1c1ccccc1 (configuration not stated) | inactive | –
CSCCC=O | inactive | –
COc1ccc(N=Nc2cc(C)c(N=Nc3ccc(S(=O)(=O)O)cc3)cc2OC)cc1 | – | 8570 nM (active)
CCCCCCCCCCCCCCN(CCO)CCO | inactive | –
CCOc1ccc(N=Nc2ccc(C=Cc3ccc(N=Nc4ccc(OCC)cc4)cc3S(=O)(=O)O)c(S(=O)(=O)O)c2)cc1 | – | 695 nM (active)
O=C1NC2NC(=O)NC2N1 (configuration not stated) | inactive | –
CCCCCCCCN1CCCC1=O | inactive | –
CC(C)CCCCCCc1ccc(OCCOCCO)cc1 | inactive | –
O=C(Nc1ccc2c(O)c(N=Nc3ccc(N=Nc4ccc(S(=O)(=O)O)cc4)cc3)c(S(=O)(=O)O)cc2c1)c1ccccc1 | – | 1190 nM (active)
CCCCCCCC(=O)OCC(O)CO (configuration not stated) | inactive | –
CCc1ccc(O)cc1 | inactive | –
CCCCC(CC)COC(C)=O (configuration not stated) | inactive | –
OC[C@H]1O[C@@H]2O[C@H]3[C@H](O)[C@@H](O)[C@@H](O[C@H]4[C@H](O)[C@@H](O)[C@@H](O[C@H]5[C@H](O)[C@@H](O)[C@@H](O[C@H]6[C@H](O)[C@@H](O)[C@@H](O[C@H]7[C@H](O)[C@@H](O)[C@@H](O[C@H]8[C@H](O)[C@@H](O)[C@@H](O[C@H]9[C@H](O)[C@@H](O)[C@@H](O[C@H]1[C@H](O)[C@H]2O)O[C@@H]9CO)O[C@@H]8CO)O[C@@H]7CO)O[C@@H]6CO)O[C@@H]5CO)O[C@@H]4CO)O[C@@H]3CO | – | 4180 nM (active)
Clc1ccc(C(c2ccccc2Cl)C(Cl)Cl)cc1 (configuration not stated) | inactive | –
Oc1ccc2cc(SSc3ccc4cc(O)ccc4c3)ccc2c1 | inactive | –
Cc1ccc(S(=O)(=O)Oc2ccc(N=Nc3ccc(-c4ccc(N=Nc5c(O)ccc6cc(S(=O)(=O)O)cc(S(=O)(=O)O)c56)c(C)c4)cc3C)cc2)cc1 | – | 701 nM (active)
CCCCCCCCCCCCN1CCCCCC1=O | inactive | –
Cc1ccc(S(N)(=O)=O)cc1 | inactive | –
C=C1CC[C@H](O)C/C1=C/C=C1\CCC[C@]2(C)[C@@H]([C@H](C)/C=C/[C@H](C)C(C)C)CC[C@@H]12 | – | 12000 nM (active)
O=P(O)(O)O | inactive | –

target: rat Androgen Receptor (AR), Ar (gene 24208) (UniProt P15207); assay: NVS_NR_rAR: NovaScreen (NVS) Nuclear Receptor Binding Assay for rat Androgen Receptor (AR) (AID 2283366)
Procedure, shortened: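 Actives from a duplicate single-concentration (25 uM) primary run went on to concentration series. Displacement of radioligand was counted by filtration and scintillation, 18 h post-dose, using prostate extracts from testosterone-pretreated rats, with DMSO as baseline.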

Sequence of rat Androgen Receptor (AR), Ar (gene 24208) (P15207 whole entry, looked up): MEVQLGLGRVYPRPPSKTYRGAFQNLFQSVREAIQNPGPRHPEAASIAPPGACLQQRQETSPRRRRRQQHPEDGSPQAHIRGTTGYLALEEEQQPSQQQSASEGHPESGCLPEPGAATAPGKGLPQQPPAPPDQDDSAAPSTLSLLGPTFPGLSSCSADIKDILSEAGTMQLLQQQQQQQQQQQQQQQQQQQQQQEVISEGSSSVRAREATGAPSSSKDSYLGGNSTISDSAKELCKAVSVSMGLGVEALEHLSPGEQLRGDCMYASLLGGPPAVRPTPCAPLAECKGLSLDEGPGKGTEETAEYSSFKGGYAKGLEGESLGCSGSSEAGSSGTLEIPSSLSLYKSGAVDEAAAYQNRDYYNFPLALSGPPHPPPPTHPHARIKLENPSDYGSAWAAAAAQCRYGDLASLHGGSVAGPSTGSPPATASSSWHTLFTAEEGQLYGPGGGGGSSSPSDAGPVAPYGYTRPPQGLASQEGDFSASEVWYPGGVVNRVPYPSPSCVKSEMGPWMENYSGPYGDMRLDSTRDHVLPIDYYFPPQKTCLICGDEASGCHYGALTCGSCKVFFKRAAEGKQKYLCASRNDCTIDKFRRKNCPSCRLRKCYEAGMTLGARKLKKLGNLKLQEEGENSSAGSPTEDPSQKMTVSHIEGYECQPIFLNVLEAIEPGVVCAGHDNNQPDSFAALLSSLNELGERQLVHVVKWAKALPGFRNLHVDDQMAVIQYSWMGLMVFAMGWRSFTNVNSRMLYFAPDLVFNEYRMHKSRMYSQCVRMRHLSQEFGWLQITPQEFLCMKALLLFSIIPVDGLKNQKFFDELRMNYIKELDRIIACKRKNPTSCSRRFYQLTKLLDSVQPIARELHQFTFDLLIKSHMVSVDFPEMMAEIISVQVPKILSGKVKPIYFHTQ

SMILES | AC50 | outcome
CCCCCCCCC=CCCCCCCCC1=NCCN1CCO | 7330 nM (active) | –
C=C(C)[C@H]1CC=C(C)C(=O)C1 | – | inactive
Oc1c(Cl)cc(Cl)c(Cl)c1Cc1c(O)c(Cl)cc(Cl)c1Cl | 2060 nM (active) | –
Cc1ccc(S(=O)(=O)Oc2ccc(N=Nc3ccc(-c4ccc(N=Nc5c(O)ccc6cc(S(=O)(=O)O)cc(S(=O)(=O)O)c56)c(C)c4)cc3C)cc2)cc1 | 463 nM (active) | –

target: guinea pig Sigma Receptor, Non-selective Binding, SIGMAR1 (gene 100135589) (UniProt Q60492); assay: NVS_OR_gSIGMA_NonSelective: NovaScreen (NVS) Nuclear Receptor Binding Assay for guinea pig Sigma Receptor, Non-selective Binding (AID 2283367)
Procedure, shortened: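 Test chemicals were screened in duplicate at 25 uM, then in concentration series if active, against radioligand binding to guinea pig brain membranes; filtration and scintillation counting at 1 h measured remaining bound ligand.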

Sequence of guinea pig Sigma Receptor, Non-selective Binding, SIGMAR1 (gene 100135589) (Q60492 whole entry, looked up): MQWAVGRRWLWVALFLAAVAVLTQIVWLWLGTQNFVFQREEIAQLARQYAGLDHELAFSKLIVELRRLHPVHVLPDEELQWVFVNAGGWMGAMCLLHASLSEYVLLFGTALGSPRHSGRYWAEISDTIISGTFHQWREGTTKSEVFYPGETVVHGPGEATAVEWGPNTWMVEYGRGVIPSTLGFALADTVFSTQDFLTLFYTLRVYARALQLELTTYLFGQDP

SMILES | AC50 | outcome
CCOCCOCCOCC | 4870 nM (active) | –
c1ccc2[nH]cnc2c1 | – | inactive
CC(C=O)Cc1ccc(C(C)(C)C)cc1 (configuration not stated) | 2970 nM (active) | –

target: Peroxisome proliferator-activated receptor gamma (Homo sapiens) (UniProt P37231); assay: NVS_NR_hPPARg: NovaScreen (NVS) Nuclear Receptor Binding Assay for human Peroxisome Proliferator-activated Receptor gamma (PPARg) (AID 2283370)
Procedure, shortened: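 Fluorescence polarization measures competitive binding to extracted PPARg in a cell-free format. Reading is taken at 2 h; activity is signal loss relative to DMSO. Screening at 25 uM in duplicate preceded confirmatory dose series.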

Sequence of Peroxisome proliferator-activated receptor gamma (Homo sapiens) (P37231 whole entry, looked up): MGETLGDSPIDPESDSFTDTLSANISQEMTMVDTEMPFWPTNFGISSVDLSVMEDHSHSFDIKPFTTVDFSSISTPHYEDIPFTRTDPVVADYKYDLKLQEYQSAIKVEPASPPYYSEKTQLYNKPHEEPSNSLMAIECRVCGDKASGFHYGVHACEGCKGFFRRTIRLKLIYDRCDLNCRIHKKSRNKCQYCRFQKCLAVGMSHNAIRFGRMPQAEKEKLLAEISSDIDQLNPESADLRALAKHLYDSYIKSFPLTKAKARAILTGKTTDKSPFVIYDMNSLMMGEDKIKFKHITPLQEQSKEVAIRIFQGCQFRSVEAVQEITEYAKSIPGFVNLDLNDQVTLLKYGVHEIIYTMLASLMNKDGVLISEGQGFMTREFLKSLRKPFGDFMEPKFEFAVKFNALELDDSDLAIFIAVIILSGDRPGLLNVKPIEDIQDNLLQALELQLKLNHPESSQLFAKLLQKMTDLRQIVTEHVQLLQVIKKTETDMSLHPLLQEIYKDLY

SMILES | outcome | AC50
CSCCC=O | inactive | –
CCC(=O)O[C@@H]1C[C@H]2CC[C@]1(C)C2(C)C | inactive | –
COc1ccc(N=Nc2cc(C)c(N=Nc3ccc(S(=O)(=O)O)cc3)cc2OC)cc1 | inactive | –
CCOc1ccc(N=Nc2ccc(C=Cc3ccc(N=Nc4ccc(OCC)cc4)cc3S(=O)(=O)O)c(S(=O)(=O)O)c2)cc1 | inactive | –
CCCCCCCCc1ccc(S(=O)(=O)O)cc1 | inactive | 4220 nM (active)
O=C(Nc1ccc2c(O)c(N=Nc3ccc(N=Nc4ccc(S(=O)(=O)O)cc4)cc3)c(S(=O)(=O)O)cc2c1)c1ccccc1 | inactive | –
Oc1ccc2cc(SSc3ccc4cc(O)ccc4c3)ccc2c1 | inactive | –
Cc1ccc(S(=O)(=O)Oc2ccc(N=Nc3ccc(-c4ccc(N=Nc5c(O)ccc6cc(S(=O)(=O)O)cc(S(=O)(=O)O)c56)c(C)c4)cc3C)cc2)cc1 | inactive | –
C=C1CC[C@H](O)C/C1=C/C=C1\CCC[C@]2(C)[C@@H]([C@H](C)/C=C/[C@H](C)C(C)C)CC[C@@H]12 | inactive | –
Nc1ccc2cc(S(=O)(=O)O)cc(O)c2c1N=Nc1ccccc1C(F)(F)F | – | 2320 nM (active)
